In all, about 53,000 sequences went through this assay and about 3,700 (7%) were called active. This is one part of a sample in which actives are shown more often than they occur.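 The calls were made as follows: active = gene knockdowns whose robust z-score for IL-1 alpha signal is at least 2 or at most -2, so actives lie on both sides; inactive = the rest.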

This passage reports z-score results from PubChem BioAssay AID1508600 (Functional Genomics Laboratory (NCATS/FGL), 2020).

This assay can be described thus: Components of the Cytosolic LPS Sensing Pathway: Gene Identification via Genome-wide siRNA Screen.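 Also: robust z of the log signal after scaling to non-targeting control siRNA wells of the plate.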 Particulars: RAW264.7 macrophages, IL-1a HTRF, actives lie on both sides, screened at 100 nM (by protocol), cells primed 5 h with Pam3CSK4 first. The method, boiled down:
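RAW264.7; siRNA 100 nM final, RNAiMAX, 48h 37 degrees C; Pam3CSK4 5 h; LipidA + TransIT-TKO 24 h; IL-1a HTRF; CellTiter-Glo viability; robust z vs negative-control median.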
A general note: In TR-FRET formats the signal depends on donor and acceptor labels being close together.
With GCAUGUGGAGAAGAUGAGGTT against Tas2r143, the z-score was 0.793 (inactive).

As for “GGUGCAACCAGUGUGUGAUTT against St6galnac6”, the z-score was 4.22 (active).

As for “GGCUUUUAACACCUUCAUUTT against Clptm1l”, the z-score was 0.495 (inactive).

As to CCAGAAUGGCGGGUAUUUGTT against Fbln5, the z-score is 2.14 (active).

In the case of GGAAACCUGCUCAUAGUGGTT against Olfr1188, the z-score was 0.54 (inactive).

UACAUUAGUAGAAUGGAGGTT against Mageb3: the z-score was -0.598 (inactive).

For the sequence GGAAAGAAGGACAUGUUGCTT against Fbxo2, the z-score was -1.22 (inactive).

Regarding GCCGUCUUGUGUGUAUCAATT against Olfr1342, the z-score is -0.186 (inactive).

On to GGAAAAACUACCAAGAGGATT against Pigp, for which the z-score was 2.32 (active).

In the case of GCCCUUGAACGGAGAAUAGTT against Brk1, the z-score is -1.59 (inactive).

As for GCGGGUUAACUUGUUUGGUTT against Zcwpw1, the z-score was 0.525 (inactive).

For GGAAAACCAAGACCACAAATT against Hmgn5, the z-score is 1.39 (inactive).

As for GGUGUAAUUGGGAAAAUUCTT against Inpp5f, the z-score is -1.17 (inactive).

As for GCAUCUCUCUACCAUUGACTT against Frmd8, the z-score is 0.538 (inactive).

For GGUAUUGGGCCAUUGGUUGTT against Mapkapk3, the z-score is 0.705 (inactive).

Take GGAAAUCAGAGAGAAGAUGTT against Nubp1: the z-score is -1.53 (inactive).

As for GGACAUUGAGAACAUUAUCTT against Caln1, the z-score is -1.14 (inactive).

Regarding GGAAAAGGUUAAGAAAGCATT against Krr1, the z-score was -2.53 (active).

For the sequence GGAAGACAAUAAGAAGUGGTT against Niban2, the z-score was -0.576 (inactive).

As to UAUUAAACUCUUGAGACCGTT against Oxa1l, the z-score was -0.571 (inactive).

Regarding CCUUCAAGAUAAAUUGACATT against Tango6, the z-score is 0.755 (inactive).

Take GGAGAGACGUAAGAGGCGATT against Zrsr2: the z-score was 0.0858 (inactive).

On to GCCCAUUAUGGUUAAAGAATT against Ccnb3, for which the z-score was -0.311 (inactive).

For the sequence CCACACUUUUCAGUAUAAUTT against Lin54, the z-score was 0.897 (inactive).

CGGACUCUGUGUUCUUAGATT against Alg3: the z-score was 2.68 (active).

On to GCCGGAUGAAGGACUUUACTT against Dcc, for which the z-score is -1.98 (inactive).

Regarding GGUUCGUAAAAUUAUUAGGTT against Vcl, the z-score is 1.09 (inactive).

In the case of CCUACCCGAUUAUUCUUACTT against C2cd2l, the z-score is 0.125 (inactive).

For the sequence GGGAUAUCCUACCAGGUCATT against Ppard, the z-score was -1.24 (inactive).

With GGAAAAGAAGACCUACACCTT against Ppp1r1c, the z-score is -2.04 (active).

Turning to CCUGAACAUAAAGUUUACUTT against Catsper4, the z-score is 0.209 (inactive).

Turning to GCAAAGGAGGCUUCUAUUGTT against Olfr380, the z-score is -0.803 (inactive).

On to GAUUUUCUUUGUUCAUCUCTT against Olfr727, for which the z-score was -0.535 (inactive).

In the case of GCUCAUCGUGUUUUCAACCTT against Cbr3, the z-score was -0.034 (inactive).

As to GGCUUGCAUAUCUAUUGGATT against Map2k6, the z-score is 2.61 (active).

As for GGUUCUCGUGUGGCACACUTT against B3gat2, the z-score was 0.126 (inactive).

As to GGAACUGGAUCCUAGGAUATT against Sh3bp5l, the z-score was -1.35 (inactive).

Regarding GCCCAUCUGAUGAAUACAATT against Mrto4, the z-score was 1.45 (inactive).

On to GGACAUUAGCCAACACAUCTT against Scp2d1, for which the z-score is 1.17 (inactive).

For GGCCGACUUGAUCAAUAACTT against Hsp90aa1, the z-score was -0.164 (inactive).

In the case of GCAGCAUUGACUGAAGAUCTT against Lce1m, the z-score is -0.316 (inactive).

With GGUGCUACCUCUAGAUAUUTT against Utp3, the z-score was 1.96 (inactive).

GGUCCUGACUGGAUACCUGTT against Ece1: the z-score was 4.19 (active).

As for GCCUAAUCAUUCCCAGCAUTT against Oog2, the z-score is 0.211 (inactive).

For GGCAAACCUGCUUUCAUGGTT against Smc5, the z-score is 0.282 (inactive).

Consider GCUAAAAACAACUAGGAAATT against Wdr60, for which the z-score was 0.391 (inactive).

For the sequence GGUCUGGUGGAGUUGAGAATT against Ccdc80, the z-score is -0.617 (inactive).

Turning to AUUGUAGCAGUGAAUUGGATT against Pdia6, the z-score is -0.121 (inactive).

Turning to CCCUGCUAUCAGCAUCACATT against Hacd3, the z-score is -3.09 (active).

With GGUGUUGUGGAAUAUUUAATT against Cnot6l, the z-score was 1.23 (inactive).

Regarding GGAAAUGUACAUCAUCAAGTT against Cnga2, the z-score is -1.24 (inactive).

GCCUGGAUACAAUUACCCUTT against Tc2n: the z-score is -0.893 (inactive).

In the case of GGGCUGAAGAUGACUUCAATT against Topors, the z-score was 5.91 (active).

For GGAAGAAGAAAGUGUUAAATT against Ythdf2, the z-score is -0.337 (inactive).

With CCACCUUCCUAUGUUUGUATT against Ebf2, the z-score is 3.73 (active).

GCCCAGAGAAUGACCUAUATT against 9130019O22Rik: the z-score is 0.54 (inactive).

Turning to GGAACAUCUUCAAAGAAGATT against Minar1, the z-score was -0.963 (inactive).

With GCGAAUCUCCACAAGAUGGTT against 2300002M23Rik, the z-score is -0.0187 (inactive).

For GCAACUUGGGAACUCUUUGTT against Pnpla7, the z-score is -1.77 (inactive).

With GGGACUUUCGUAAUAAACCTT against Lman1, the z-score is -1.26 (inactive).

Consider GGUCCAUGGGUAAGAGGAUTT against Vmn1r43, for which the z-score is 1.2 (inactive).

As to CGAGGGAAUGCACUACAACTT against Chpf, the z-score is 2.16 (active).

With GCAAUGUUAUUUUCACCAGTT against Slc3a1, the z-score is 0.61 (inactive).

Consider GGUCAUCCUUGCCAAUCUCTT against Olfr686, for which the z-score is -2.11 (active).

Turning to CGGAGUCAUACUUUUUCGATT against Trim12c, the z-score was 0.0182 (inactive).

As to GGUCCAUGCUCUCAUGAGUTT against Batf2, the z-score is -1.34 (inactive).

For the sequence GCUACAGAAACCCGGGUAGTT against Jsrp1, the z-score is -1.46 (inactive).

Turning to GGAUUGUCCUUGAUGGCUGTT against Plek2, the z-score was -0.116 (inactive).

As for GGUGGAGGCAGGAAAAUCUTT against Mrpl57, the z-score is -0.808 (inactive).

As for GGAGGUGGUACAAUACACCTT against Gsg1, the z-score was 2.86 (active).

As to GGUGUUGAACAAGUGCGACTT against Tescl, the z-score was -0.987 (inactive).

As to CCGAUUUUUACUUUUAGCUTT against Slc16a7, the z-score was 1.86 (inactive).

As to GGAGUCCUGAAGAAUAAAGTT against Tff3, the z-score was -0.0657 (inactive).

On to CCACAUCUCAUGUGAAACCTT against Olfr517, for which the z-score was -0.927 (inactive).

As to GGGAAAUGUUUUCCAAAGATT against Tep1, the z-score was 0.776 (inactive).

On to GGAGAUUGAGAACACAAGCTT against Hipk2, for which the z-score was 2.37 (active).

With GGACAAGACUCUCAGUUCATT against Atpaf1, the z-score was 0.77 (inactive).

As for GGAAAGGAGUCUGCCAGCUTT against Tef, the z-score was -1.29 (inactive).

Consider GCGGUCACACCAAAAGUCATT against Olfr1466, for which the z-score is -1.56 (inactive).

GCAUUUCAAUCGCACGUUUTT against Gal3st2: the z-score was -0.893 (inactive).

With GCUCUAAAACUGUGUACUCTT against 4930579K19Rik, the z-score was -0.167 (inactive).

For the sequence GGUACUUUUACUCCCGAAGTT against Lgals3bp, the z-score was -2.05 (active).

Take GCAUUAUUCAUAUGUUGGUTT against Fpr-rs4: the z-score was -0.318 (inactive).

With GCACACGUCCUAUAAAAAUTT against Rad54b, the z-score is 0.532 (inactive).

For GCCUUCUGAUAACCUACUATT against Mefv, the z-score was -1.87 (inactive).

Consider GCUAUAUUGUUAGCACACATT against Hmgn2, for which the z-score was 0.326 (inactive).

Regarding GGAGCGAGGAAUCAAUGUUTT against Prss8, the z-score was 2.86 (active).

Regarding GGUAGACUGAACUUCAGCATT against Larp6, the z-score is -1.31 (inactive).

GCAGAUCCGAGACAAGUAUTT against Cplx2: the z-score is -1.91 (inactive).

Regarding GCAAGCAUGCUCAUAAAGATT against Cast, the z-score is -0.142 (inactive).

Regarding GGACAUUGUUGUCCAAACUTT against Sptb, the z-score was -2.24 (active).

For GCAGAAUCGCUUCAGUUCUTT against Tmed6, the z-score was 0.49 (inactive).

Take “GGACGGUAGCCAUAUUAAUTT against Spink2”: the z-score is -0.385 (inactive).

Regarding GGCUACCAAGGCAGUUUCCTT against Glis1, the z-score was -1.35 (inactive).

For GGCAGACUCUGCCUACUUATT against Utf1, the z-score was 1.01 (inactive).

In the case of GGCAUUAGGAUACAUAACATT against Rpgrip1l, the z-score was -0.743 (inactive).

In the case of GCAGAUGACUAUCGGAAGUTT against Usp53, the z-score is 2.19 (active).

Turning to GGAGGUUUUCAUGGUUAUCTT against Nrgn, the z-score is 0.0293 (inactive).

Take GUACAAGCUCAAGUGCUCGTT against Casz1: the z-score is -0.463 (inactive).

As for GGGAUGCUGUAGAUGGAAUTT against Olfr978, the z-score is 0.0466 (inactive).

Regarding CGUGCUGGUAACGGAAUUGTT against Ptger2, the z-score is 2.29 (active).

Consider GGACACAGAUUAAUCAAGATT against Iftap, for which the z-score was 0.144 (inactive).

Regarding GGAAGCACUUCUGCUUUCUTT against Azin2, the z-score is -0.0234 (inactive).

On to GGAGAAAGAGACGGACAACTT against Fgfr1, for which the z-score is 2.8 (active).

In the case of GGCAGUUGAUUCCUUUAAATT against Baz1a, the z-score was 0.0425 (inactive).

In the case of GGAGAUAAAUCCUUUGCAUTT against Zfp119a, the z-score is 1.74 (inactive).

As to GGCUGGAUGUCAGAUUGCATT against Olfr1389, the z-score is -1.38 (inactive).

For the sequence GCCAUAGAAGUAGAAGUAGTT against Rbmx2, the z-score was -2.29 (active).
